Measurements taken from the supplement of paper PMC6658780.
Where a name gives a salt, the structure may show the parent alone. ± gives the standard deviation of the averaged measurements.

Each molecule was assayed on Klebsiella pneumoniae NCTC-13439 (assay: percent growth inhibition of drug alone vs DMSO control; higher = more growth inhibition). Conditions: antibiotic (0.125x MIC): none (0.1% DMSO); 7 µM.

Structure (SMILES) | percent growth inhibition of drug alone [%]
COc1ccc(OC)c(C(O)CNC(=O)CN)c1 (stereo unspecified) [Midodrine hydrochloride] | -12.1 ± 4.3
Cc1nc2n(c(=O)c1CCN1CCC(c3noc4cc(F)ccc34)CC1)CCCC2 [Risperidone] | -5.2 ± 14
C[C@H](N)[C@H](O)c1cccc(O)c1 [Metaraminol bitartrate] | -7.73 ± 11
N=C(NCCCCCCNC(=N)NC(=N)Nc1ccc(Cl)cc1)NC(=N)Nc1ccc(Cl)cc1 [Chlorhexidine] | 2.54 ± 9.5
COc1c(N2C[C@@H]3CCCN[C@@H]3C2)c(F)cc2c(=O)c(C(=O)O)cn(C3CC3)c12 [Moxifloxacin] | 12.5 ± 0.24
O=C(OCC(O)CO)c1ccccc1Nc1ccnc2cc(Cl)ccc12 (stereo unspecified) [Glafenine hydrochloride] | -9.8 ± 14
NC1CCN(c2nc3c(cc2F)c(=O)c(C(=O)O)cn3-c2ccc(F)cc2F)C1 (stereo unspecified) [Tosufloxacin hydrochloride] | 56.5 ± 19
NC1CCN(c2c(F)cc3c(=O)c(C(=O)O)cn(C4CC4)c3c2Cl)C1 (stereo unspecified) [Clinafloxacin] | 13.5 ± 8.8
CCN1CCN(c2cc3c(cc2F)c(=O)c(C(=O)O)cn3C2CC2)CC1 [Enrofloxacin] | 3.46 ± 4.9
Cc1c(F)c(N2CCNC(C)C2)cc2c1c(=O)c(C(=O)O)cn2C1CC1 (stereo unspecified) [Grepafloxacin] | 13 ± 6.5
NC(=O)N/N=C/c1ccc([N+](=O)[O-])o1 [Nitrofural] | -7.28 ± 2
COc1c(N2CCNC(C)C2)c(F)cc2c(=O)c(C(=O)O)cn(C3CC3)c12 (stereo unspecified) [Gatifloxacin] | 12.5 ± 5.8
C#C[C@]1(OC(C)=O)CC[C@H]2[C@@H]3CCC4=CC(=NO)CC[C@@H]4[C@H]3CC[C@@]21CC (mixture of isomers) [Norgestimate] | -4.1 ± 1.3

Same assay, conditions: antibiotic (0.125x MIC): none (0.1% DMSO); 20 µM

Structure (SMILES) | percent growth inhibition of drug alone [%]
COc1ccc(OC)c(C(O)CNC(=O)CN)c1 (stereo unspecified) [Midodrine hydrochloride] | -4.02 ± 9.3
Cc1nc2n(c(=O)c1CCN1CCC(c3noc4cc(F)ccc34)CC1)CCCC2 [Risperidone] | -6.94 ± 7.8
C[C@H](N)[C@H](O)c1cccc(O)c1 [Metaraminol bitartrate] | -0.507 ± 15
N=C(NCCCCCCNC(=N)NC(=N)Nc1ccc(Cl)cc1)NC(=N)Nc1ccc(Cl)cc1 [Chlorhexidine] | 57.6 ± 4.2
O=C(OCC(O)CO)c1ccccc1Nc1ccnc2cc(Cl)ccc12 (stereo unspecified) [Glafenine hydrochloride] | 3.73 ± 17
NC1CCN(c2nc3c(cc2F)c(=O)c(C(=O)O)cn3-c2ccc(F)cc2F)C1 (stereo unspecified) [Tosufloxacin hydrochloride] | 99.38 ± 0.74
CC(=O)CCCCn1c(=O)c2c(ncn2C)n(C)c1=O [Pentoxifylline] | 2.73 ± 3.2
Cc1c(F)c(N2CCNC(C)C2)cc2c1c(=O)c(C(=O)O)cn2C1CC1 (stereo unspecified) [Grepafloxacin] | 23.5 ± 9.9
NC(=O)N/N=C/c1ccc([N+](=O)[O-])o1 [Nitrofural] | 11.8 ± 8.7
C#C[C@]1(OC(C)=O)CC[C@H]2[C@@H]3CCC4=CC(=NO)CC[C@@H]4[C@H]3CC[C@@]21CC (mixture of isomers) [Norgestimate] | -14.2 ± 4.9

The molecules below were run on Klebsiella pneumoniae KPC-119 (assay: percent growth inhibition of drug + antibiotic vs DMSO control; higher = more growth inhibition). Conditions: antibiotic (0.125x MIC): colistin; 7 µM.

Structure (SMILES) | percent growth inhibition [%]
CCn1cc(C(=O)O)c(=O)c2cc(F)c(N3CCNCC3)nc21 [Enoxacin] | 13.6 ± 6.1
CS(=O)(=O)c1ccc([C@@H](O)[C@@H](CF)NC(=O)C(Cl)Cl)cc1 [Florfenicol] | 97.49 ± 0.25
COc1cccc2c1C(=O)c1c(O)c3c(c(O)c1C2=O)C[C@@](O)(C(C)=O)C[C@@H]3O[C@H]1C[C@H](N)[C@H](O)[C@H](C)O1 [Daunorubicin hydrochloride] | -2.48 ± 6.2
C[C@H]1c2cccc(O)c2C(=O)C2=C(O)[C@]3(O)C(=O)C(C(N)=O)=C(O)[C@@H](N(C)C)[C@@H]3[C@@H](O)[C@@H]21 [Doxycycline hydrochloride] | 42.8 ± 2.2
O=C1NCN(c2ccccc2)C12CCN(CCCC(c1ccc(F)cc1)c1ccc(F)cc1)CC2 [Fluspirilen] | 4.99 ± 4
CN(C)CCCN1c2ccccc2Sc2ccc(Cl)cc21 [Chlorpromazine hydrochloride] | 41.9 ± 12
C=CC1=C(C(=O)O)N2C(=O)[C@@H](NC(=O)/C(=N\OCC(=O)O)c3csc(N)n3)[C@H]2SC1 [Cefixime] | 9.79 ± 12
CCCCC(CC)CNC(=N)NC(=N)NCCCCCCNC(=N)NC(=N)NCC(CC)CCCC (stereo unspecified) [Alexidine dihydrochloride] | 98.02 ± 0.96
CCCCCCCCNC(C)C(O)c1ccc(SC(C)C)cc1 (stereo unspecified) [Suloctidil] | 3.9 ± 5.4
COC(=O)N/N=C/c1c[n+]([O-])c2ccccc2[n+]1[O-] [Carbadox] | 34.1 ± 0.81
NCC[C@H](O)C(=O)N[C@@H]1C[C@H](N)[C@@H](O[C@H]2O[C@H](CN)[C@@H](O)[C@H](O)[C@H]2O)[C@H](O)[C@H]1O[C@H]1O[C@H](CO)[C@@H](O)[C@H](N)[C@H]1O [Amikacin hydrate] | 38.9 ± 2.6
CC1COc2c(N3CCN(C)CC3)c(F)cc3c(=O)c(C(=O)O)cn1c23 (stereo unspecified) [Ofloxacin] | 98.02 ± 0.8
Oc1c(I)cc(Cl)c2cccnc12 [Clioquinol] | 47.2 ± 5.2
